Screening data deposited in PubChem BioAssay by Buhrlage Lab, Dana-Farber Cancer Institute and Novartis Institutes for BioMedical Research (Cambridge, Mass).
OTUD3 block – inhibitors of human OTUD3 deubiquitinase. purified OTUD3, Ub-rhodamine fluorescence, 2 h. 0.7% of 47,000 active. inhibition, % at 25 µM. OTU domain-containing protein 3 (Homo sapiens), Q5T2D3
USP17 block – inhibitors of human USP17 deubiquitinase. purified USP17, Ub-rhodamine cleavage fluorescence, 3 h. inhibition, % at 50 µM. 6.5% of 47,000 active
USP30 inh – inhibitors of human USP30 deubiquitinase | Ubiquitin carboxyl-terminal hydrolase 30 (Homo sapiens), Q70CQ3 | purified USP30, Ub-rhodamine cleavage fluorescence | inhibition, % at 25 µM | 5.3% of 47,000 active | AID 1645860, 2021
USP28 inh – inhibitors of human USP28 deubiquitinase | Ubiquitin carboxyl-terminal hydrolase 28 (Homo sapiens), Q96RU2 | purified USP28, Ub-rhodamine cleavage fluorescence, 30 min | inhibition, % at 25 µM | 3% of 47,000 active | AID 1645857, 2021
* marks the source's active call; other numbers are inactive results; / = not tested or not shown. In the library only some 11% were active in any assay of this set; here they are far more common. No stated cut-off is given here; in the data, active means inhibition above about 30%; inactive means the rest.

SMILES	OTUD3 block	USP17 block	USP30 inh	USP28 inh
CCOC(=O)c1nn(-c2ccc(F)cc2)c2c1CCCCC2	8	12	13	36*
COc1ccc(S(=O)(=O)Nc2cc(-c3ccccc3)nn2C2CCS(=O)(=O)C2)cc1 (configuration not stated)	-11	-16	-25	-11
CCn1cnc(S(=O)(=O)N2CCCC(C(=O)NC3CCCCCC3)C2)c1 (configuration not stated)	-2	-1	11	-6
COc1ccc(C(CC(=O)Nc2ccccc2OC)n2cccc2)cc1 (configuration not stated)	0	8	-9	3
O=C(Cc1nnc(NC(=O)Nc2ccc3c(c2)OCO3)s1)NCc1ccccc1	7	8	6	8
CCC1=C(c2ccc(C)cc2)S(=O)(=O)NC1=NCC(=O)NCc1ccccc1F	10	60*	27	13
Cc1cc(C)c2cc(C)c(SCC(=O)N3CCCCC3)nc2c1	17	16	28	20
COc1cccc(NS(=O)(=O)c2ccc(Oc3ccccc3OC)cc2)c1	17	36*	37*	34*
COc1cc2c(=O)n(CCC(=O)NCc3ccco3)c(=O)n(CC(=O)Nc3c(C)cccc3C)c2cc1OC	50*	61*	30*	65*
CC1(c2nc(-c3ccc(S(C)(=O)=O)cc3)no2)CCOCC1	6	10	19	9
CC(C)(C)c1ccc(C(=O)Nc2ccc(Cn3cncn3)cc2)cc1	-4	3	3	56*
N#Cc1ccc(CC(C(=O)Nc2ccc3c(c2)OCO3)C(=O)c2ccccc2)cc1 (configuration not stated)	18	13	35*	15
C/C=C/C=C/C=C/C1=CC2=CC(=O)C(C)(OC(=O)CC(O)CC(C)O)C(=O)C23OC3O1 (configuration not stated)	-17	-25	-237	-30
CCOc1cccc(CNC(=O)c2cn3c(n2)CCCC3)c1	1	7	18	7
Cc1cc(N2CCCCC2)nc2ccc(NC(=O)c3ccco3)cc12	-29	-26	-67	-3
COc1ccc(OC)c(NC(=O)C2c3ccccc3C(=O)N(C3CCCC3)C2c2cccs2)c1 (configuration not stated)	0	-1	4	-5
CN1CC(c2nc3ccccc3n2CCCOc2ccc(Cl)cc2)CC1=O (configuration not stated)	-3	1	-7	0
COc1ccc(C2CCCN2Cc2cc(OC)c(O)c(OC)c2)cc1 (configuration not stated)	-8	-13	-29	-12
COc1cnc(CSc2ccccc2)cc1OCC(=O)Nc1ccc(F)cc1F	7	34*	36*	11
O=C(Nc1ccc2nccnc2c1)c1cccc(C(F)(F)F)c1	2	8	76*	32*
CC(=O)Nc1ccc(SCc2nnc(-c3ccccc3)o2)cc1	-5	-7	-2	45*
Cc1cc(F)ccc1NS(=O)(=O)c1c[nH]c2ccc([N+](=O)[O-])cc12	-3	46*	42*	8
O=C(Nc1cccc(CCc2nc3ccccc3n2-c2ccccc2)c1)c1cnccn1	-1	7	21	11
O=C(c1cc(C2CC2)[nH]n1)N1CCC(C2Nc3ccccc3S(=O)(=O)N2)CC1 (configuration not stated)	11	8	22	11
Cc1c(C)n(C)c2ccc(C(=O)N3CCN(c4ccccn4)CC3)cc12	-31	-18	-105	-25
SMILES	OTUD3 block	USP17 block	USP30 inh	USP28 inh
Cc1ccccc1OCCN1C(=O)C2CN(C(N)=O)CCN2C1=O (configuration not stated)	13	12	31*	14
Cc1cc(C)cc(C(=O)N2CCC(Oc3ccc(C(=O)N(C)C)cn3)CC2)c1	2	1	0	44*
COc1ccc(-c2cc3c(=O)n(CC(=O)Nc4ccc(Cl)cc4)ccn3n2)cc1	15	19	19	11
CCOc1ccc(-c2nc(Cn3nnc(C(=O)Nc4ccccc4C)c3C)c(C)o2)cc1	17	/	43*	17
COc1cccc(OCCCSc2nc3ccccc3[nH]2)c1	-2	9	2	41*
CNc1ncc(C(=O)N2CCOC(c3cc(C(=O)NC(C)C)c4ccccc4n3)C2)cn1 (configuration not stated)	1	-3	-1	-1
CC(C)Oc1ccc(S(=O)(=O)N2CCOCC2)cc1NCC(=O)Nc1ccc(C(C)(C)C)cc1	19	14	33*	11
O=C1CN(C(=O)COC(=O)C(c2ccccc2)c2ccccc2)c2ccccc2N1	-5	12	-10	32*
c1coc(-c2nc(CN3CCCC3Cn3cncn3)cs2)c1 (configuration not stated)	-21	-12	-287	-53
COc1ccc(OC(=O)CN(c2cccc(C(F)(F)F)c2)S(=O)(=O)c2ccccc2)cc1	-4	5	9	0
